Compound activity: PubChem BioAssay, several laboratories
Hits are enriched below; roughly 3.4% of the tested compounds scored in any of these assays.
HGIII-sPLA2 inh – Blocks human group III sPLA2 activity; Q9NZ20; QFRET BODIPY PC-A2 liposome hydrolysis, fluorescence; inhibition, % at 12.2 µM; 370,000 compounds, 0.56% hits; AID 743126;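 active = inhibition above mean plus 3 SD of compounds lying within the high and low control bounds, cut at about 19% in these data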;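 also: 0% = median of test compound wells and 100% = no enzyme DMSO wells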
Target sequence (Q9NZ20 whole entry, looked up): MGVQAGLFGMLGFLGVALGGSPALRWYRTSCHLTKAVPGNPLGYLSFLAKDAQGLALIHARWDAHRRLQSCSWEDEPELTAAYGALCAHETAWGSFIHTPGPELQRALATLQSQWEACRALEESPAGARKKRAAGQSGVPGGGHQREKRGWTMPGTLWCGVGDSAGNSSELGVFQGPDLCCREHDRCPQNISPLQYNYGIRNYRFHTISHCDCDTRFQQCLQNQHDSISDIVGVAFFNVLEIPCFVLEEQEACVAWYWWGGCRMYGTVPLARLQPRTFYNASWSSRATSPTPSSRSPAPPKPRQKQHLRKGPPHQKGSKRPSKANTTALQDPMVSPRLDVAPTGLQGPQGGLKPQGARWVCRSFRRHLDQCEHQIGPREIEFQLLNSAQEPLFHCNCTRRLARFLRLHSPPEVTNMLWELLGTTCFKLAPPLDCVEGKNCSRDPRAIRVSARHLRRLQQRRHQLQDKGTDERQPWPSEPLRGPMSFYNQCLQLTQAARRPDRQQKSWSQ
KLK7 zymogen act – activates the human kallikrein-7 zymogen. purified proKLK7, EDANS-DABCYL substrate fluorescence; 100% is mature enzyme control, 0% vehicle. activation, % at 7 µM. 370,000 compounds, 0.9% hits. P49862. AID 652039;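 active = activation above the mean of all tested compounds plus 3 SD, computed per campaign excluding outliers beyond control limits, cut at about 13% in these data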
CendR NRP1 mod – modulators of CendR peptide binding to human neuropilin-1 | FAM-RPARPAR peptide binding to NRP-1, fluorescence polarization | inhibition, % at 25 µM | 360,000 compounds, 0.85% hits | AID 602438;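 active = inhibition or corrected inhibition above about 18%, plus a signal ratio from 0.5 to 1.5, limit read from the data, passing the limit was not always enough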
ADAM10 inh – ADAM10 inhibition, QFRET primary screen; recombinant ADAM10, EDANS/DABCYL FRET peptide cleavage, 3 h; inhibition, % at 7 µM; 370,000 compounds, 0.62% hits;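 active = inhibition above a per-campaign cutoff equal to the mean of compounds falling between control-based bounds plus 3 SD, cut at about 20% in these data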;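 also: 0% = DMSO wells while the 100% control is not disclosed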
ADAM17 inh – ADAM17 inhibition, QFRET primary screen; P78536; recombinant ADAM17, EDANS/DABCYL FRET peptide cleavage; inhibition, % at 6.95 µM; 370,000 compounds, 0.83% hits;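 active = inhibition above the mean of compounds lying between control limits plus 3 SD, set per campaign, cut at about 8.5% in these data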;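 also: 0% = DMSO-only wells as the low control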
* marks the source's active call; other numbers are inactive results; nt = no result shown.

SMILES | HGIII-sPLA2 inh | KLK7 zymogen act | CendR NRP1 mod | ADAM10 inh | ADAM17 inh
O=C(N[C@H](Cc1ccccc1)C(=O)NCCN1CCOCC1)[C@H]1O[C@@H](n2ccc(=O)[nH]c2=O)[C@H](O)[C@@H]1O | 1 | 0 | nt | -7 | -4
CCC[C@H]1[C@H](N)CC[C@@]23CCCN2C(=O)CCC[C@@H]13 | 12 | nt | nt | -7 | -2
CC(C)CN(C(=O)Cn1c(C(F)(F)F)nc2ccccc21)C1CCS(=O)(=O)C1 (stereo unspecified) | -2 | 0 | 12 | -3 | -3
CCCCOC(=O)CCN1C(=O)/C(=C/c2ccccc2)SC1=S | -4 | nt | nt | 3 | 0
CCOc1cccc(-c2c(C(=O)N/N=C/c3sccc3C)nnn2-c2nonc2N)c1 | -34 | -4 | 2 | 7 | 4
O=C(c1ccc(F)cc1)N1CCN(c2ncccn2)CC1 | 9 | 1 | 10 | -13 | -2
COc1ccccc1CNC(=O)Cc1ccc(C)cc1 | -3 | 0 | 43* | -4 | -4
C#CCOCCOCCOCCNc1nc(N2CCN(C(=O)CCCCCCCCCCNC(=O)[C@@H](CCSC)n3cc(CCO)nn3)CC2)nc(N2CCN(C(=O)CCCCCCCCCCNC(=O)[C@H](CCCN=C(N)N)n3cc(C[C@@H](C)CC)nn3)CC2)n1 | nt | nt | 21* | nt | nt
CCOC(=O)CSc1nnc2c3ccccc3n(C)c2n1 | -3 | 0 | 26* | -2 | -3
CC(C)NC(=S)N/N=C/c1cccnc1 | -1 | 0 | 37* | 4 | 0
Fc1cnc(N2CCOCC2)nc1N1CCOCC1 | 3 | 0 | 21* | -11 | -3
CC(=O)Nc1cc2ccccc2oc1=O | 2 | -1 | 6 | -38 | -6
CCOc1ccc(Nc2ccc(N)c(S(=O)(=O)O)c2)cc1 | 3 | 0 | 40* | -3 | 1
CO/N=C/NC(=O)c1c(OC)ccnc1Oc1ccccc1 | 9 | 0 | 26* | -6 | 7
NC(=S)NNC(=O)c1ccccc1Cl | 5 | 0 | 5 | 5 | -1
CS(=O)(=O)Nc1ccc(C(=O)Nc2ccccc2-c2ccccc2)cc1 | -10 | 0 | 27* | 5 | 0
Cc1ccc2c(c1)c1c(n2CC(O)Cn2c(C)nc3ccccc32)C(=O)CCC1 (stereo unspecified) | 0 | -8 | -11 | -166 | -41
CCOC(=O)c1cc2nc(-c3ccccc3)cc(C)n2n1 | -1 | 8 | 6 | -144 | -59
COC(=O)[C@]12C[C@H](CC(=O)NCCCCc3ccccc3)C(=O)N(CCC3=CCCCC3)C1=C[C@H](C(C)C)O[C@@H]2C1CC1 | -11 | 0 | nt | 9 | 3
CC(C)=CCC/C(C)=C/COc1c2occc2cc2ccc(=O)oc12 | 1 | -1 | 5 | 1 | 2
NS(=O)(=O)c1ccc(CCNC(=O)c2cc(-c3ccccc3)nc3ccccc23)cc1 | -12 | 0 | 30* | -14 | -3
C=CCNC(=O)c1onc(CSc2ccc(F)c(F)c2)c1C(=O)NCC=C | -1 | 0 | 25* | 6 | 2
COc1ccc(Sc2cccc(Cl)c2)c(C(=O)O)c1 | -3 | 0 | nt | -3 | -5
NC(=O)C1CCN(c2nc(-c3ccccc3C(F)(F)F)cs2)CC1 | 8 | 0 | 30* | -3 | 0
O=C(CN1CCCN(S(=O)(=O)c2ccc(Br)s2)CC1)Nc1ccc(Cl)cc1 | -7 | 0 | -3 | 20* | 2
SMILES | HGIII-sPLA2 inh | KLK7 zymogen act | CendR NRP1 mod | ADAM10 inh | ADAM17 inh
CC(C)n1cnc2c(Nc3ccc(F)c(Cl)c3)nc(NCCO)nc21 | 0 | 0 | -7 | -3 | -4
O=C(O)c1ccc2c(c1)[C@@H]1C=CC[C@@H]1[C@H](c1ccccn1)N2 | -11 | 1 | 32* | 2 | 3
Cc1ccc([N+](=O)[O-])cc1N(CC(=O)Nc1ccc(S(=O)(=O)Nc2cccc(C(F)(F)F)c2)cc1)S(C)(=O)=O | -93 | 0 | 18 | 49* | 25*
COC(=O)[C@]12C[C@H](CC(=O)N3CCSCC3)C(=O)N(Cc3cccc4ccccc34)C1=C[C@H](C(C)C)O[C@@H]2C1CC1 | -4 | 0 | nt | 13 | 6
O=C(/C(=C\c1ccccc1)c1nc2ccccc2[nH]1)c1ccc(Cl)cc1 | 6 | -2 | -12 | 3 | -5
COc1ccc(C)cc1NC(=O)c1nnn(Cc2cc(C)ccc2C)c1N | 1 | 0 | 7 | -11 | -3
O=C(c1cccc(Cl)c1)N1CCC(=O)N(C(COCc2cccc(Cl)c2)Cc2ccccc2)CC1 (stereo unspecified) | -9 | 0 | 10 | 6 | 2
NC(=NCCc1c[nH]c2ccccc12)NC(=O)OCc1ccccc1 | -65 | 0 | nt | -5 | -3
CN1[C@H](Cc2ccccc2)COc2cc(N3CCCC3)ccc2S1(=O)=O | 15 | 0 | nt | -12 | -6
COc1ccccc1NS(=O)(=O)c1cc(-c2cnc(C3CC3)o2)ccc1C | -36 | 0 | 22* | 18 | 7
COC(=O)[C@]12C[C@H](CC(=O)N3CCC(c4ccccc4)CC3)C(=O)N(CCc3ccc(OC)c(OC)c3)C1=C[C@H](C1CCCC1)O[C@@H]2C | -4 | 1 | nt | 6 | 7
Cc1nc2ncnn2c(N2CCN(C(=O)c3cccc(F)c3)CC2)c1C | 4 | 0 | 26* | 1 | -4
O=C(CSCc1ccccc1Cl)Nc1ccc(C(=O)O)cc1 | 3 | 0 | 2 | 0 | 0
O=C(Nc1cccc(F)c1)NC1(C(=O)N2CCC(O)CC2)CCCCC1 | 3 | -1 | 24* | 7 | -1
COc1ccc(Cn2cc(C(=O)O)c(=O)c3ccccc32)cc1 | -1 | 0 | 7 | -7 | -3
C=CCn1c(SCc2c(C(=O)OC)sc(N)c2C(=O)OC)nnc1-c1ccc(Br)cc1 | -10 | 0 | -10 | 20* | 4
CCOc1ccc(NCc2nc3ccccc3n2CCOc2ccccc2)cc1 | 11 | 0 | -18 | 30* | 7
O=C1CC(c2ccc3ccccc3c2)N=C2N(Cc3ccc4c(c3)OCO4)C/C(=C/c3ccccc3)N12 (stereo unspecified) | -8 | nt | nt | 7 | 0
O=C1CCCCN1CCC(=O)N1CCCC(N2CCN(c3cccc(Cl)c3)CC2)C1 (stereo unspecified) | -1 | 0 | 25* | -8 | 2
O=C1C=CC(=O)N1c1ccc(OC(F)F)cc1 | 20* | 0 | 8 | -9 | -3
CCCC(=O)NNC(=O)c1ccoc1C | -3 | 0 | -2 | 4 | -2
